Measured values published in the OligoGym collection.

Target: SNX29
Test: pooled miR-30 sensor sort-seq; sequence = guide strand
Conditions: shRNA
Note: reference of the scale not given here.

Sequence | sensor-assay potency score (higher = more potent)
TAACTTGTGGTGCAAACTCCTG | -1.57
TTCTTTCGTAGGAGCTTGCGAG | -0.569
TTCTGGAGCTGCTTTCTCCGTT | -0.513
TTCTTCAGCAATTTCTCCCGGC | 0.0945
TTGGACTTTGAGCACCTCGTTC | -0.779
TTTTATCCGGATGTAGACCTGA | 0.194
TACTTGTTTTGTAACTTGTGGT | 0.289
TTGACCTTCTCTTTTCAGCATC | -0.863
AACTTCTCCATCAACACTCCAA | 0.0779
TTTCTTTCGTAGGAGCTTGCGA | -0.585
TTCATCGTCTTTTATCCGGATG | -0.658

Target: SNX32
Test: as above
Conditions: shRNA

Sequence | sensor-assay potency score (higher = more potent)
TTGAACAGTGAATTTCACCTTG | 0.337
TACTCCAACAGGAAGGTCCTCT | 0.509
TTAGCTGGTTGACTTCCTGTGT | 0.0166
TTTGAGCTCCAGCTCTGCCAGC | -1.19
TGCGTCAGAAATCTCCACCTGT | 0.185
AATTTGAGGAAGCTCGTCCTTA | -0.0375
TTTCGAAAAGAGGAGACCCGGC | -0.633
TAAGGAGCTGTCTCCCTGCAGA | -1.06
TTCTGTAGCTTTTCCCTCGAAG | -0.129
TGAACAGTGAATTTCACCTTGT | 0.317
TTCGTGCATCGCAACTGTCTTC | -0.785

Target: SOCS2
Test: as above
Conditions: shRNA

Sequence | sensor-assay potency score (higher = more potent)
TTGCACATCTGAACATAGTAGT | 0.207
TTAGTAGGTAGTCTGAATGCGA | -0.295
TTTGGCTTCATTAACAGTCATA | -0.491
TTAAGCTTGGATTTGACACATA | -1
TATCCTTGCACATCTGAACATA | -1.25
TAATCTTTTAGTCTTGTTGGTA | -0.175
TTCGAAGATTAGTTGGTCCAGC | 0.103
TAGTAGGTAGTCTGAATGCGAG | -0.794
TTTTCCGTCTTGGTATTCGATT | -1.45
TTAACAGTCATACTTCCCCAGT | -1.23
TATTGTTAGTAGGTAGTCTGAA | 0.147
TTCTCTTTTACATAGCTGCATT | -0.899

Target: SOHLH2
Test: as above
Conditions: shRNA

Sequence | sensor-assay potency score (higher = more potent)
TTCTCGAACTCTGACAACGAAG | -1.44
TTTGAGGGACATGTTGTCCAGT | -0.779
TTTCTGTACAGTATCAGCCAGG | -0.773
TTCAGTTAAAGCAATATCCATT | -0.431
TTCGCTGTAGGACCTCTGCAGG | -0.848
TTTGATATTAGGTCTTTGGGTG | -0.0455
